Values without a mark were called inactive. Results filed as inconclusive are left out. Entries that show only a call come without a potency. Active and inactive are the calls of the source. Unless noted, calls follow the shape of the dose curve; as a rule, active = well fitted curve in the direction sought with a large enough effect in the repeat runs; inconclusive = weak or mixed curves; inactive = no such curve, though single readings can be large; an effect the other way counts as inactive or inconclusive.
Key:
[1] = target: Thyrotropin-releasing hormone receptor (Homo sapiens) (UniProt P34981); experiment: qHTS assay to identify small molecule agonists of the thyrotropin-releasing hormone receptor (TRHR) signaling pathway (AID 1346891; calls by dose curve; also: series mostly up to about 58 µM)
Procedure, shortened: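 HEK293 cells expressing TRHR plated 18 h at 37 C/5% CO2, calcium dye-loaded 2 h at 37 C, then compound added (agonist mode); kinetic calcium fluorescence read 3 min at 1 s intervals; 15 concentrations in triplicate.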

[2] = Human pregnane X receptor (PXR) small molecule agonists, qHTS cell viability counter screen (AID 1346977); also: nearly all actives have a fitted effect of over 50% in size; also: potency is read from the fitted curve at half-maximal effect
Procedure, shortened: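 PXR-Luc HepG2 cells (2,000/well, 5% charcoal-stripped FBS) preincubated 5 hr, then exposed to compounds 24 hr at 37 C. Viability read in the same wells by CellTiter-Fluor fluorescence, reagent added at 23 hr, 1 hr incubation.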

[3] = Caspase-3/7 induction in HepG2 cells by small molecules, qHTS assay (AID 1346978); also: nearly all actives have a fitted effect of over 15% in size
Procedure, shortened: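 Wild-type HepG2 cells (2,000/well) were settled 5 h at 37 C, 5% CO2, then exposed to compounds in DMSO for 17 h. Caspase-3/7 activity was read by luminescence 30 min after adding Caspase-Glo 3/7 reagent at room temperature.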

[4] = Caspase-3/7 induction in CHO-K1 cells by small molecules, qHTS cell viability counter screen (AID 1346979); also: nearly all actives have a fitted effect of over 35% in size
Procedure, shortened: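 Wild-type CHO-K1 cells (1,500/well) treated with compound after 5 h plating; after 16 h at 37C, viability read as CellTiter-Fluor fluorescence following 1 h reagent incubation, in the same wells as the caspase read.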

[5] = Caspase-3/7 induction in CHO-K1 cells by small molecules, qHTS assay (AID 1346980); also: nearly all actives have a fitted effect of over 15% in size
Procedure, shortened: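 Wild-type cells were seeded at 1,500 per well and settled 5 hr at 37 C, 5% CO2, then exposed to DMSO-dissolved compounds for 17 hr. Caspase-Glo 3/7 reagent was added, and luminescence was read after 30min at room temperature.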

[6] = target: Nuclear receptor subfamily 1 group I member 2 (Homo sapiens) (UniProt O75469); experiment: Human pregnane X receptor (PXR) small molecule agonists, qHTS assay (AID 1346982); also: nearly all actives have a fitted effect of over 35% in size; also: potency is read from the fitted curve at half-maximal effect
Procedure, shortened: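 After plating in 5% charcoal-stripped FBS and a 5 hr rest, PXR-Luc HepG2 cells received compounds in DMSO. Following 24 hr at 37 C, ONE-Glo was added and light output read.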

[7] = target: Cytochrome P450 2D6 (Homo sapiens) (UniProt P10635); experiment: Cytochrome P450 Family 2 Subfamily D Member 6 (CYP2D6) small molecule antagonists: luciferase reporter qHTS assay (AID 1671196); also: nearly all actives have a fitted effect of over 50% in size; also: potency is read from the fitted curve at half-maximal effect
Procedure, shortened: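 Quantitative HTS of Tox21 chemicals against CYP2D6 using a luminescent proluciferin substrate. After NADPH addition, 1 h room-temperature reaction; luminescence recorded 20 min post detection reagent.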

[8] = target: Cytochrome P450 2C19 (Homo sapiens) (UniProt P33261); experiment: Cytochrome P450 Family 2 Subfamily C Member 19 (CYP2C19) small molecule antagonists: luciferase reporter qHTS assay (AID 1671197); also: nearly all actives have a fitted effect of over 65% in size; also: potency is read from the fitted curve at half-maximal effect
Procedure, shortened: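 First, compounds are pinned into enzyme-substrate mix and held 10 min at room temperature. Second, NADPH regeneration solution is added and plates incubate 1 h at 37C. Third, detection reagent is added and luminescence read after 20 min.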

[9] = target: Cytochrome P450 2C9 (Homo sapiens) (UniProt P11712); experiment: Cytochrome P450 Family 2 Subfamily C Member 9 (CYP2C9) small molecule antagonists: luciferase reporter qHTS assay (AID 1671198); also: nearly all actives have a fitted effect of over 50% in size; also: potency is read from the fitted curve at half-maximal effect
Procedure, shortened: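 CYP2C9 activity was measured with a P450-Glo proluciferin substrate. Enzyme–substrate mix was held with compound for 10 min at room temperature, then NADPH regeneration solution was added for 1 h at 37C. Luciferin product was read as luminescence.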

[10] = target: Cytochrome P450 1A2 (Homo sapiens) (UniProt P05177); experiment: Cytochrome P450 Family 1 Subfamily A Member 2 (CYP1A2) small molecule antagonists: luciferase reporter qHTS assay (AID 1671199); also: nearly all actives have a fitted effect of over 50% in size; also: potency is read from the fitted curve at half-maximal effect
Procedure, shortened: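 Quantitative high-throughput format using the P450-Glo CYP1A2 system. Reaction initiated by NADPH regeneration solution, 1 h at room temperature, then stopped with detection reagent; luminescence measured 20 min later.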

[11] = target: Voltage-gated inwardly rectifying potassium channel KCNH2 (Homo sapiens) (UniProt Q12809); experiment: Human Ether-a-go-go-Related Gene (hERG) channel small molecule antagonists: fluorescence cell-based qHTS assay (AID 1671200); also: nearly all actives have a fitted effect of over 50% in size; also: potency is read from the fitted curve at half-maximal effect
Procedure, shortened: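 hERG-U2OS cells plated overnight at 37 C, loaded with FluxOR II dye 1 h at RT in dark; after 10 min, thallium stimulus added. Fluorescence (480/540 nm) read kinetically for 2 min at 1 s intervals.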

[12] = target: Cytochrome P450 3A4 (Homo sapiens) (UniProt P08684); experiment: Cytochrome P450 Family 3 Subfamily A Member 4 (CYP3A4) small molecule antagonists: luciferase reporter qHTS assay (AID 1671201); also: nearly all actives have a fitted effect of over 50% in size; also: potency is read from the fitted curve at half-maximal effect
Procedure, shortened: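 P450-Glo CYP3A4 luminescent assay: compounds preincubated 10 min at room temperature with enzyme and proluciferin substrate, NADPH regeneration added, 1 h room-temperature reaction, stopped with luciferin detection reagent; luminescence read after 20 min. Ketoconazole positive control.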

[13] = Caspase-3/7 induction in HepG2 cells by small molecules, qHTS cell viability counter screen (AID 1346981); also: series mostly up to about 92 µM; nearly all actives have a fitted effect of over 30% in size
Procedure, shortened: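 The parent HepG2 line is plated at 2,000 cells per well and rested 5 hr before compound pinning from DMSO stocks. Following a 16-hr treatment at 37 C, a fluorogenic live-cell substrate (CellTiter-Fluor) reports viability after 1 hr.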

[14] = target: Nuclear receptor subfamily 1 group I member 2 (Rattus norvegicus) (UniProt Q9R1A7); experiment: Rat pregnane X receptor (rPXR) activation by small molecules, qHTS assay (AID 1346983); details: rPXR luciferase reporter cells, One-Glo luminescence, 24 h; max activation: hits give high values; also: nearly all actives have a fitted effect of over 20% in size
Procedure, shortened: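 Cell-based rPXR luciferase reporter assay, 2,000 cells per well, rested 5hr at 37 C before compound addition in DMSO, then 24 hr at 37 C. One-Glo reagent was added and luminescence read after 30 min at room temperature.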

[15] = target: Nuclear receptor subfamily 1 group I member 2 (Homo sapiens) (UniProt O75469); experiment: CYP3A4 induction through human pregnane X receptor (PXR) by small molecules, qHTS assay (AID 1346984); also: nearly all actives have a fitted effect of over 40% in size
Procedure, shortened: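 Human PXR activation is tracked via CYP3A4 promoter-luciferase in DPX-2 (HepG2) cells. Compounds treat cells for 24hr at 37C, and luminescence is read after One-Glo.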

[16] = target: Nuclear receptor subfamily 1 group I member 2 (Homo sapiens) (UniProt O75469); experiment: Human pregnane X receptor (PXR) activation by small molecules, qHTS assay (AID 1346985); also: nearly all actives have a fitted effect of over 40% in size
Procedure, shortened: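 DPX-2 cells (HepG2 co-transfected with a PXR response element and a CYP3A4-promoter luciferase construct) were seeded at 2,000 per well, rested 5 hr at 37C, then exposed to DMSO-dissolved compounds for 24 hr. Activation was read as luciferase luminescence.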

Sequence of Thyrotropin-releasing hormone receptor (Homo sapiens) (P34981 whole entry, looked up): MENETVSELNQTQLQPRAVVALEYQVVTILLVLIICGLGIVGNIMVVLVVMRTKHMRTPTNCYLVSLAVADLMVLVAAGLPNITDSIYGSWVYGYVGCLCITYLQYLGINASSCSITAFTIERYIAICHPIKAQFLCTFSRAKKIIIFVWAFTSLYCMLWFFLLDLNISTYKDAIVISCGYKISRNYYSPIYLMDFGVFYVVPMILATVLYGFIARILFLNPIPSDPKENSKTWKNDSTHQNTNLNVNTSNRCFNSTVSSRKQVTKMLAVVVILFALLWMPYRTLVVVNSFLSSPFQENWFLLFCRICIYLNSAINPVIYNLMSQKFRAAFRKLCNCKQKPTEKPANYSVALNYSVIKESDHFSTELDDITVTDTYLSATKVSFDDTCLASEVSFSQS
Sequence of Nuclear receptor subfamily 1 group I member 2 (Homo sapiens) (O75469 whole entry, looked up): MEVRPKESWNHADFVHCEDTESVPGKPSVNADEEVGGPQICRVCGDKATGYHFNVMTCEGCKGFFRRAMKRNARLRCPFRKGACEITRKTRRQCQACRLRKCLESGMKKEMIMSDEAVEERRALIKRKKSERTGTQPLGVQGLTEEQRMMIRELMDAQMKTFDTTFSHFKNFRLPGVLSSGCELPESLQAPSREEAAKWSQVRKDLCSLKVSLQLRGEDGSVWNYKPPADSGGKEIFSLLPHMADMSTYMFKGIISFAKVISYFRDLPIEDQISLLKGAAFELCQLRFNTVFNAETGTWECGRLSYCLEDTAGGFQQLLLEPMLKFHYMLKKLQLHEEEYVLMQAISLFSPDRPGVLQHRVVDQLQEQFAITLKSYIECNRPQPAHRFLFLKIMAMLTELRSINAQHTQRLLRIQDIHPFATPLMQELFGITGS
Sequence of Voltage-gated inwardly rectifying potassium channel KCNH2 (Homo sapiens) (Q12809 whole entry, looked up): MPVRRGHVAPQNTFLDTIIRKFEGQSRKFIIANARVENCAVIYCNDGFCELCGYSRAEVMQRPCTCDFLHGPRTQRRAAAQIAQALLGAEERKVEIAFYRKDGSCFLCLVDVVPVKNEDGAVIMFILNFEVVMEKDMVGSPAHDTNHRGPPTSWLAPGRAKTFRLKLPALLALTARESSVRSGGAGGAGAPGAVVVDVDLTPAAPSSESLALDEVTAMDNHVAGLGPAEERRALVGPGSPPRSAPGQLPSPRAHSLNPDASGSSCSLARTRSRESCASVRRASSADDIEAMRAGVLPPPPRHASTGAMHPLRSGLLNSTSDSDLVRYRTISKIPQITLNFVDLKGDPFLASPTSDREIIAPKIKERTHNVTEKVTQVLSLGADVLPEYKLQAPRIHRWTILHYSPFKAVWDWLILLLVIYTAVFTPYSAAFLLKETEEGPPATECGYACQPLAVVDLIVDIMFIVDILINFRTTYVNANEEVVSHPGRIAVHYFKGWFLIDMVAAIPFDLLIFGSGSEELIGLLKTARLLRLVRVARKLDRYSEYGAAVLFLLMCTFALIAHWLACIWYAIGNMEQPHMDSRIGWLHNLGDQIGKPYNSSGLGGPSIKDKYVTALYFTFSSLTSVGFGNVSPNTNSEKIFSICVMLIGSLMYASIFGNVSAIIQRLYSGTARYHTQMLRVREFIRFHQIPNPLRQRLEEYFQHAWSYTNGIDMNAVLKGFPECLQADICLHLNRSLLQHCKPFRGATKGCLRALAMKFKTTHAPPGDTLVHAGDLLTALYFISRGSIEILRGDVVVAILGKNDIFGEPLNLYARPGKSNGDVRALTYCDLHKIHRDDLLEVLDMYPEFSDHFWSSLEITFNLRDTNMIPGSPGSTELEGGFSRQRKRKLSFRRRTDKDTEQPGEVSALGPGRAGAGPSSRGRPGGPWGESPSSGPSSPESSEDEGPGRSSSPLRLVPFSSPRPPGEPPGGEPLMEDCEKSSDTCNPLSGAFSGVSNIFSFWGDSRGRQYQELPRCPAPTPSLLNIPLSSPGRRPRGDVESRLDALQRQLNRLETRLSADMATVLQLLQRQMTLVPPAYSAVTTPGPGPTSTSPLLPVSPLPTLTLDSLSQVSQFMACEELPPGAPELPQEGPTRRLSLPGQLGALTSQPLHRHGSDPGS
Sequence of Cytochrome P450 2C9 (Homo sapiens) (P11712 whole entry, looked up): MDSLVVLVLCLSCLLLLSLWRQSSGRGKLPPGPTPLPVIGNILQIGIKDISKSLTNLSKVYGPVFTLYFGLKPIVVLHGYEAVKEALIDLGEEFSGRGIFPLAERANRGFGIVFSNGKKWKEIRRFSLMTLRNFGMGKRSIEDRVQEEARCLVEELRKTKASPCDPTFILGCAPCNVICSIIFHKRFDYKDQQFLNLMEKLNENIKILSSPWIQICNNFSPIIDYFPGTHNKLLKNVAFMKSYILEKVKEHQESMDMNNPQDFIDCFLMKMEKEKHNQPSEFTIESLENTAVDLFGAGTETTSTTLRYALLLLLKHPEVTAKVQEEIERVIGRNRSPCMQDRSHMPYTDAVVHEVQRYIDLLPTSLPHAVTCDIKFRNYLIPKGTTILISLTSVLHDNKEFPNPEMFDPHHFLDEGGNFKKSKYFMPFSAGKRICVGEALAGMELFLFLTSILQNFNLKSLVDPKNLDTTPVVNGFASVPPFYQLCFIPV
Sequence of Nuclear receptor subfamily 1 group I member 2 (Rattus norvegicus) (Q9R1A7 whole entry, looked up): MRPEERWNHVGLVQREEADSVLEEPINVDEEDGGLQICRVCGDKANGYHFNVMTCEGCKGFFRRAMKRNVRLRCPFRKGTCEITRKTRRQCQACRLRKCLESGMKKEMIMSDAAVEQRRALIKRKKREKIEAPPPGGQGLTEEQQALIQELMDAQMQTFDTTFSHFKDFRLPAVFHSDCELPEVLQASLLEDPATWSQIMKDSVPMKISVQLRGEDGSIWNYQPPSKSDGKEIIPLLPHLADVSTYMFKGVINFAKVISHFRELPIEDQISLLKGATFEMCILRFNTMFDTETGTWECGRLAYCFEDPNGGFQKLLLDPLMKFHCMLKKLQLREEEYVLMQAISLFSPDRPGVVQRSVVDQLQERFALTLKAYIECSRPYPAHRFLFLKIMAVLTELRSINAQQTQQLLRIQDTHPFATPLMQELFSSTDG
Sequence of Cytochrome P450 1A2 (Homo sapiens) (P05177 whole entry, looked up): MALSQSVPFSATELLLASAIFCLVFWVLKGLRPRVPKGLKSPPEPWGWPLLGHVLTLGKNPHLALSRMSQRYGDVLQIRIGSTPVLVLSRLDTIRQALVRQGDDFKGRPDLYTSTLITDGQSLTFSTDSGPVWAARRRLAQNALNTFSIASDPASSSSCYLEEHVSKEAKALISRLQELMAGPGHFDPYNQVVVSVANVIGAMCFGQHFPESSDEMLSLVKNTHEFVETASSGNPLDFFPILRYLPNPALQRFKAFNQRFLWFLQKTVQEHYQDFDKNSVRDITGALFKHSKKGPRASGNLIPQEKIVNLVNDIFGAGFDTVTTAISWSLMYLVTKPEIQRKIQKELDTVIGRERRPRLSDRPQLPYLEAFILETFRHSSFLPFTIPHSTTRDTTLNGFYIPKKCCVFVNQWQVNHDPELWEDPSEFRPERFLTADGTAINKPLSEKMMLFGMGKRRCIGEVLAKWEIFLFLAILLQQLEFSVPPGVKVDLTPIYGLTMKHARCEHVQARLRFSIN
Sequence of Cytochrome P450 3A4 (Homo sapiens) (P08684 whole entry, looked up): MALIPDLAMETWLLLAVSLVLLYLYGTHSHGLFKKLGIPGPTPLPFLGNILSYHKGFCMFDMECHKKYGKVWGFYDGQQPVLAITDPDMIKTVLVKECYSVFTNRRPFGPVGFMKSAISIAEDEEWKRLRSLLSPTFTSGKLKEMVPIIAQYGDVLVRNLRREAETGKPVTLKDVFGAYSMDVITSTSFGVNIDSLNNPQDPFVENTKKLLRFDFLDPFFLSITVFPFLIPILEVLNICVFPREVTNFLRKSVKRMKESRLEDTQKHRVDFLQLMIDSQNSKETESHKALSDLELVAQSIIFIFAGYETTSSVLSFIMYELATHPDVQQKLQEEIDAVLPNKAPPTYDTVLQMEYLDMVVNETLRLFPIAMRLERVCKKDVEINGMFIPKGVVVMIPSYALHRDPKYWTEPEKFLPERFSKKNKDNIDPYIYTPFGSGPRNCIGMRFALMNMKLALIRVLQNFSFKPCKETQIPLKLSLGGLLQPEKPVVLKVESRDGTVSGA
Sequence of Cytochrome P450 2D6 (Homo sapiens) (P10635 whole entry, looked up): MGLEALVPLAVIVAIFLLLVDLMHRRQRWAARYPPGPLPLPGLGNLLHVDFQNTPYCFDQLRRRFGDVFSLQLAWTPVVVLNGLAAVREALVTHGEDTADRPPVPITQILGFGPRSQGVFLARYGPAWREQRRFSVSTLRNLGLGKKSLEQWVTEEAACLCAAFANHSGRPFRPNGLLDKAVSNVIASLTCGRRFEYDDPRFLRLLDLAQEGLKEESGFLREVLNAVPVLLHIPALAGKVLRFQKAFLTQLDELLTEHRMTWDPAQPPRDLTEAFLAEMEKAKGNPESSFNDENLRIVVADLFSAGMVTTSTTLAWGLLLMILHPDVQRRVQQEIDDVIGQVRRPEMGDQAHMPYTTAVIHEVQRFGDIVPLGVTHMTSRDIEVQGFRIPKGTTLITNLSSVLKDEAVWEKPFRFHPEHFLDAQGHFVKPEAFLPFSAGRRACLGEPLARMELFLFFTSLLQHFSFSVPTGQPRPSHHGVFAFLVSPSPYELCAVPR
Sequence of Cytochrome P450 2C19 (Homo sapiens) (P33261 whole entry, looked up): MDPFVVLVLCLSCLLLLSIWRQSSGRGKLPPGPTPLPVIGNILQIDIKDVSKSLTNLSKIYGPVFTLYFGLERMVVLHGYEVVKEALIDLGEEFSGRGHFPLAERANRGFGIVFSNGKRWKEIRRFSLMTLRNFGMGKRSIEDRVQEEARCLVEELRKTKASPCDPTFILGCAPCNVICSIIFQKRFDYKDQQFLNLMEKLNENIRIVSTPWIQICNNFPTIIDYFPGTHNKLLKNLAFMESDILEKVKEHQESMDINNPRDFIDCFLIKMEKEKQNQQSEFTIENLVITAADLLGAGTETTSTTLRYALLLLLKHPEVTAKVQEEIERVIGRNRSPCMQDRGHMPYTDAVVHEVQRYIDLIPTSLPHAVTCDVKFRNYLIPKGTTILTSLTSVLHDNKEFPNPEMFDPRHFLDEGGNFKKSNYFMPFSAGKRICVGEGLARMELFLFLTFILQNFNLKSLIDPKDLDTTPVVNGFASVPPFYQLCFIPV

Row | Compound | Potency [1] | Potency [2] | Potency [3] | Potency [4] | outcome [5] | Potency [6] | Potency [7] | Potency [8] | Potency [9] | Potency [10] | Potency [11] | Potency [12] | Potency [13] | max activation [14] [%] | Potency [15] | Potency [16]
1 | COC(=O)c1ccc(OC)cc1 | inactive | inactive | inactive | inactive | inactive | inactive | inactive | inactive | inactive | 35.6 µM (active) | inactive | inactive | – | – | – | –
2 | CC(Oc1c(Cl)cccc1Cl)C1=NCCN1 (configuration not stated) | inactive | inactive | inactive | inactive | inactive | – | 4.9 µM (active) | – | – | 12.9 µM (active) | inactive | – | inactive | – | – | –
3 | CCN1CC(CCN2CCOCC2)C(c2ccccc2)(c2ccccc2)C1=O (configuration not stated) | inactive | inactive | inactive | – | inactive | inactive | 1.23 µM (active) | inactive | inactive | inactive | inactive | – | inactive | 9.94 | inactive | –
4 | CCCNC(C)(C)COC(=O)c1ccccc1 | inactive | inactive | inactive | inactive | inactive | – | – | – | – | – | inactive | – | inactive | – | – | –
5 | NNS(=O)(=O)c1ccc(Oc2ccc(S(=O)(=O)NN)cc2)cc1 | inactive | inactive | inactive | inactive | inactive | – | inactive | 10 µM (active) | 5.03 µM (active) | inactive | inactive | inactive | inactive | – | – | –
6 | CCOc1ccc(OCC)c(Cl)c1 | inactive | inactive | inactive | – | inactive | inactive | inactive | inactive | inactive | 25.2 µM (active) | inactive | inactive | inactive | – | – | –
7 | O=C(O)[C@@H](O)[C@H](O)[C@H](O)[C@@H](O)C(=O)O | inactive | inactive | inactive | inactive | inactive | inactive | inactive | inactive | inactive | inactive | inactive | inactive | – | – | – | –
8 | CCCCNCCCC | inactive | inactive | inactive | inactive | inactive | inactive | – | – | – | inactive | – | inactive | inactive | – | – | –
9 | Nc1ccc2ccccc2c1S(=O)(=O)O | inactive | inactive | inactive | inactive | inactive | 62.3 µM (active) | 32.4 µM (active) | 40.7 µM (active) | – | 3.24 µM (active) | inactive | 57.5 µM (active) | – | – | – | –
10 | O=C1N(c2ccccc2)c2ccccc2C1(Cc1ccncc1)Cc1ccncc1 | inactive | inactive | inactive | – | inactive | inactive | 30.9 µM (active) | 2.45 µM (active) | 3.47 µM (active) | inactive | inactive | – | – | – | – | –
11 | CCCCNc1cc(C(=O)O)cc(S(N)(=O)=O)c1Oc1ccccc1 | inactive | inactive | inactive | inactive | inactive | – | – | – | – | – | inactive | – | inactive | – | – | –
12 | CC1=C2[C@H](/C=C(\C)C(=O)O)CC[C@@H](C)[C@H]2CC1 | inactive | inactive | inactive | inactive | inactive | 56.5 µM (active) | – | 73.7 µM (active) | – | 65.6 µM (active) | inactive | inactive | inactive | – | – | –
13 | O=C1CCN(c2ccccc2)N1 | inactive | inactive | inactive | inactive | inactive | – | 35.7 µM (active) | 80 µM (active) | 8 µM (active) | 35.7 µM (active) | inactive | 35.7 µM (active) | inactive | – | – | –
14 | CCCCOc1cc(C(=O)NCCN(CC)CC)c2ccccc2n1 | inactive | 21.1 µM (active) | inactive | – | inactive | – | 13.8 µM (active) | 34.7 µM (active) | inactive | – | 5.35 µM (active) | – | – | -1.11 | – | –
15 | CC1=C(CC(=O)O)c2cc(F)ccc2/C1=C\c1ccc(S(C)(=O)=O)cc1 | inactive | inactive | inactive | – | inactive | inactive | – | inactive | – | 17.4 µM (active) | inactive | inactive | inactive | – | – | –
16 | C[C@]12CCC(=O)C=C1CC[C@@H]1[C@@H]2CC[C@@]2(C)[C@H]1CC[C@]2(O)C(=O)CO | inactive | inactive | inactive | inactive | inactive | inactive | – | 8.71 µM (active) | – | inactive | inactive | inactive | – | 14.2 | inactive | inactive
17 | CC1=CC(=O)CC(C)(C)C1=O | inactive | inactive | inactive | – | inactive | 62.4 µM (active) | inactive | inactive | inactive | inactive | inactive | inactive | inactive | – | – | –
18 | C=C(C)C(=O)OCCOP(=O)(O)O | inactive | inactive | inactive | – | inactive | inactive | inactive | – | inactive | inactive | inactive | inactive | inactive | – | – | –

— PubChem BioAssay (Tox21)
